Screens as filed in PubChem.
HT1080-NT tox: kills 2HG-producing HT-1080-NT fibrosarcoma cells | 360,000 compounds, 1.6% hits | Potency, µM (series often up to 46.1 µM), hits mostly cytotoxic | HT-1080-NT fibrosarcoma viability, CellTiter-Glo ATP luminescence, 48 h;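 further: NT is the 2HG producing partner of a matched IDH1 knockdown line; nearly all actives have a fitted effect of over 55% in size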
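Viability of the 2HG-overproducing fibrosarcoma line after 48 hours of compound exposure at 37 degrees C was determined by luminescence with CellTiter-Glo, and concentration-effect curves were then fitted and categorized.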
TDP1 cell CPT: growth inhibition of DT40 Tdp1-/-;hTDP1 cells with camptothecin (screen for TDP1 inhibitors) | chicken DT40 Tdp1-/-;hTDP1 cells + 20 nM CPT, ATP luminescence, 48 h | Potency, µM (highest dose often 46.2 µM), most hits filed as inhibitors | 420,000 compounds, 12% hits; further: nearly all actives have a fitted effect of over 55% in size
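Chicken DT40 Tdp1-/- cells stably complemented with human TDP1 were seeded at 400 cells/well in medium containing 20 nM camptothecin, exposed to pin-transferred compounds, and grown at 37 °C for at least 48 hr. Viability was read as ATP luminescence.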
HT1080 IDH1KD tx: HT-1080 IDH1 knockdown cell toxicity (counter line). AID 686971. Potency, µM (doses to about 46.1 µM), usual class: cytotoxic. 360,000 compounds, 2% hits. HT-1080 IDH1 knockdown viability, ATP luminescence, 48 h
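In this qHTS, HT-1080 cells depleted of IDH1 are exposed for 48 h at 37 °C to compound titrations. Toxicity is scored from CellTiter-Glo luminescence, with DMSO as full viability and medium alone as none.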
DT40 TDP1 no CPT: qHTS for Inhibitors of human tyrosyl-DNA phosphodiesterase 1 (TDP1): qHTS in cells in absence of CPT; DT40 Tdp1-/- hTDP1 cells, no CPT, ATP luminescence, 48 h; Potency, µM (series often up to 46.2 µM), most hits filed as inhibitors; 420,000 compounds, 15% hits; further: nearly all actives have a fitted effect of over 55% in size
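Camptothecin absent (DMSO only). Human TDP1-complemented DT40 knockout cells, 400 cells/well, 37 °C for minimum 48 hr; ATP measured via CellTiter-Glo, 30 min dark incubation, luminescence.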
IL1B secr inh: inflammasome signaling inhibition, IL-1 beta readout; THP-1 LPS/ATP IL-1B secretion, AlphaLISA, 16 h; stronger effect = lower value; activity change, % at 57.5 µM; 360,000 compounds, 4.7% hits; AID 743279; in the data active means activity change below about -50%; inconclusive means mostly about -30% to -49%
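THP-1 cells pretreated 1 hr with compounds (up to 57.5 uM final), then stimulated with LPS (250 ng/mL final) plus ATP (1.25 mM final); secreted IL-1B measured by AlphaLISA after 16 hr, decreased signal indicating inhibition.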
A number is an active result; . = inactive; ? = inconclusive; / = no result shown. The list is not random: actives were taken first. Their share in the collection is about 19%. Unless noted, the call rests on the fitted dose curve; in most records, active means well fitted curve in the direction sought with a large enough effect; inconclusive means small, poorly fitted or top-dose-only effect, or another doubt; inactive means no such curve, though single readings can be large; an effect the other way counts as inactive or inconclusive.

SMILES	HT1080-NT tox	TDP1 cell CPT	HT1080 IDH1KD tx	DT40 TDP1 no CPT	IL1B secr inh
CCOC(=O)c1c(NC(=O)CN2CCCc3ccccc32)sc(C)c1C	.	?	?	?	.
C=CCN([C@H](C(=O)OC)C(C)C)S(=O)(=O)CCNCc1ccccc1	.	?	.	?	.
Cc1ccc(NC(=O)Nc2ccno2)cc1	.	?	.	16.4µM	.
CCCCC(=O)N1CCN(c2nc3c(C)c(C)ccc3s2)CC1	/	?	/	18µM	/
CN(CC(=O)NCc1ccccc1)CC(=O)Nc1ccc(Cl)c(C(F)(F)F)c1	.	15µM	.	18µM	.
O=C(N/N=C/c1ccc(O)c(O)c1)c1cccc(S(=O)(=O)N2CCCCC2)c1	.	?	.	.	.
COC(CNS(=O)(=O)c1cc2c3c(c1)CCN3C(=O)CC2)OC	.	.	.	.	.
O=C(c1cc(Cl)cc(Cl)c1)N1CCN(c2cc(C(F)(F)F)nc3ccccc23)CC1	.	20.6µM	.	11.6µM	.
CCn1cc(-c2csc(N)n2)c(C)n1	.	.	.	.	.
CC1CCCN(C(=O)COC(=O)c2ccc[nH]c2=O)C1 (stereo not drawn)	.	.	.	.	.
O=C(c1cc2ccccc2[nH]1)N1CCOCC1	.	.	.	.	.
CCc1ccc(-c2n[nH]nc2C2=CC(=O)C[C@H](c3ccc(F)cc3)C2)cc1	.	?	.	2.9µM	.
COc1ccc(CNC(=O)C2CCCN2S(=O)(=O)c2ccccc2)cc1 (stereo not drawn)	.	?	.	?	.
Cc1cc(C)c(NC(=O)Nc2ccc3snnc3c2)c(C)c1	/	?	/	18µM	/
Cc1cc(-c2csc(Nc3ccccn3)n2)ccc1F	?	?	?	21µM	-58
Cc1c(NC(=O)Nc2cccs2)cccc1[N+](=O)[O-]	.	?	.	?	.
COc1ccccc1CN1CC(C(=O)N2CCC(OC)CC2)CCC1=O (stereo not drawn)	.	.	.	.	.
CC(C)(C)OC(=O)N[C@H](C(=O)OC(C)(C)C)c1ccc2c(c1)OCO2	.	?	.	?	.
COC(=O)CSC1=C(C#N)C(c2cccc(F)c2)CC(=O)N1 (stereo not drawn)	15µM	?	?	23µM	.
CCCNC(=S)N1CCN(c2nc(-c3cccc(OC)c3)cs2)CC1	.	?	.	?	-59
O=C(COC(=O)/C=C/c1ccc(S(=O)(=O)N2CCOCC2)cc1)NC1CCCCCCC1	.	.	.	.	.
O=C(NCCN1CCOCC1)C1CCCN(S(=O)(=O)c2ccc(F)cc2)C1 (stereo not drawn)	.	.	.	.	.
CCc1ccc(S(=O)(=O)ON2C(=O)c3ccccc3C2=O)cc1	.	7.31µM	.	11.6µM	.
C=CCOc1ccc2c(c1)C(=NO)c1cc(OCC=C)ccc1-2	.	?	.	23.1µM	?
C/C(=N\NC(=O)CSc1nc(C)cc(C)n1)c1cccc([N+](=O)[O-])c1	.	.	.	.	.
COc1ccccc1NC(=O)C(=O)N1N=C(C(C)C)CC1(O)C(F)(F)F (stereo not drawn)	?	.	?	.	.
Cc1ccc(S(=O)(=O)N2C[C@@H](C)[C@]3(C2)[C@H](O)[C@H](OC(=O)Nc2cccs2)C[C@H]2C(=O)N(c4ccccc4)C(=O)[C@H]23)cc1	?	23µM	?	16µM	-109
Cc1ccc(Cl)cc1NC(=O)c1sc2nc(-c3ccccc3)cn2c1C	/	21µM	/	15µM	/
NC(=O)C1CCN(C(=O)COc2ccc(S(=O)(=O)NC3CCCC3)cc2)CC1	.	.	.	.	.
